Screening results deposited in PubChem BioAssay by National Center for Advancing Translational Sciences (NCATS).
Only some compounds are listed: those with a hit (about 12% of all), similar ones and a draw of the others.
Pf growth 48h: inhibits P. falciparum growth in the first generation, 48 h; P. falciparum luciferase growth in erythrocytes, 48 h; 310,000 compounds, 5.9% hits; Potency, µM (titrated, usually from 28.7 µM), for the others: at the highest dose activity change, negative = inhibition, most hits filed as inhibitors; note: % is set by controls: 0 for no effect and ±100 for the full control effect
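Parasite viability was followed by luminescence of a genomically integrated firefly luciferase. Cultures held 0.1% parasitemia at 2% hematocrit (final), incubated under 5% CO2 at 37 C.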
Sm TGR block: inhibitors of Schistosoma mansoni thioredoxin glutathione reductase | purified TGR, DTNB reduction, TNB absorbance 405 nm | Q962Y6 | 360,000 compounds, 3% hits | Potency, µM (top dose mostly 114 µM), for inactives: top-dose activity change, negative = inhibition, actives largely listed as inhibitors; note: % is set by controls: 0 for no effect and ±100 for the full control effect; nearly all actives have a fitted effect of over 60% in size
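Kinetic colorimetric format: TGR-catalysed, NADPH-driven DTNB reduction monitored via TNB absorbance. Enzyme dispensed at 20 nM; compound exposure 15 min at room temperature before reaction start.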
SARS PLpro yeast: SARS-CoV PLP inhibition in yeast. 330,000 compounds, 0.19% hits. S. cerevisiae expressing SARS-CoV PLpro, growth rescue. Potency, µM (series often up to 32.9 µM), inactives show at the highest dose activity, positive = growth rescue, actives largely listed as activators; calls by dose curve; note: 0% is about no effect; nearly all actives have a fitted effect of over 55% in size
Pf growth 96h: inhibits malaria parasite growth, 96 h; P. falciparum luciferase reporter growth, 96 h; Potency, µM (doses to about 28.7 µM), for the others: at the top dose activity change, negative = inhibition, most hits filed as inhibitors; 320,000 compounds, 6.9% hits; AID 504834; note: % is set by controls: 0 for no effect and ±100 for the full control effect
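Erythrocytes infected with luciferase-expressing P. falciparum were dispensed at 2% hematocrit and 0.05% parasitemia (final), then incubated with compounds 96 hours at 37 C in 5% CO2. Luminescence after detection reagent addition reported growth.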
* = called active by the depositor; ? = inconclusive; / = no result given; [ ] = dose if it differs, or a comment. Unless noted, calls come from the whole dose curve; as a rule, active = well fitted curve in the direction sought with a large enough effect; inconclusive = small, poorly fitted or top-dose-only effect, or another doubt; inactive = no such curve, though single readings can be large; an effect the other way counts as inactive or inconclusive. Potency is the fitted concentration of half-maximal effect.

SMILES	Pf growth 48h	Sm TGR block	SARS PLpro yeast	Pf growth 96h
Cc1ccc(NC2=NC(c3ccccc3)n3c(nc(C)cc3=O)N2)c(C)c1 (stereo unspecified)	-1%	25µM*	2%	-3%
COc1ccc(-c2cn[nH]c2-c2ccc(OCc3ccc([N+](=O)[O-])cc3)cc2O)cc1OC	10µM*	3%	6%	9.3µM*
Cc1cccc(NC(=O)CSc2nc(=O)n(Cc3ccncc3)c3c2CCC3)c1C	/	0%	/	/
CCOC(=O)C1(c2ccccc2)CCN(CCC(=O)Nc2ccc(F)cc2)CC1	13µM*	-1%	2%	9.3µM*
O=C(CS(=O)Cc1ccco1)NCC=CCOc1cc(CN2CCCCC2)ccn1 (stereo unspecified)	-11%	/	/	-22%
O=C1c2ccccc2C(O)(Cc2ccccc2)N1Cc1ccco1 (stereo unspecified)	-4%	45µM*	16%	-6%
COc1ccc(C2c3c(n(C)c4ccccc34)C(=O)N2CC(=O)Nc2ccccc2Cl)cc1 (stereo unspecified)	/	-4%	/	/
CN(CC(=O)Nc1ccc(Cl)c(C(F)(F)F)c1)C(=O)CCCNC(=O)c1ccc(Cl)cc1	48%	-1%	-4%	43%
CCOC(=O)C1(CCOc2ccccc2)CCN(Cc2cccc(OC)c2OC)CC1	?	-1%	3%	10µM*
CC(C)C[C@@]12C(=O)N(c3cccc(Br)c3)C(=O)N1[C@H](c1ccc(Cl)cc1)[C@@H]1C(=O)N(C3CCCCC3)C(=O)[C@@H]12	2.6µM*	-3%	0%	?
NC(=O)c1ccc(NC(=O)CSc2nc3ccccc3c(=O)n2CCCN2CCOCC2)cc1	-27%	-3%	1%	-28%
O=C(CCCn1c(=O)[nH]c2ccccc2c1=O)N1CCN(c2ccccc2)CC1	/	1%	/	/
Cc1ccccc1N1CC(C(=O)Nc2ccncc2)CC1=O (stereo unspecified)	-12%	1%	-2%	13µM*
CC(=O)c1cc(C#N)c(SCCC(C)C)nc1C	?	13%	-1%	?
COCCN(C(=O)c1snc(C(N)=O)c1N)C(C(=O)NC1CCCCC1)c1ccc(OC)c(OC)c1 (stereo unspecified)	-30%	10%	14%	99%
O=c1c2c3c(sc2[nH]c(=S)n1Cc1ccco1)CCC3	53%	14µM*	-1%	46%
CC(=O)N1c2ccc(S(=O)(=O)NCC3CCC(C(=O)N4CCCC(C)C4)CC3)cc2CC1C (stereo unspecified)	?	-4%	1%	1.2µM*
COc1ccc(NC(=O)N2CCCC(c3nc(-c4ccc(OC)cc4)no3)C2)cc1 (stereo unspecified)	44%	-27%[57.1 µM]	-2%	19%
COc1ccccc1C#Cc1ccc2c(=O)c3ccccc3n(C)c2c1	?	?	0%	?
CCS(=O)(=O)c1ncc(Cl)c(C(=O)N2CCN(c3cccc(Cl)c3)CC2)n1	/	7.1µM*	/	/
COc1ccc(/C=C/C(=O)OCC(=O)Nc2ccc3[nH]c(=O)[nH]c3c2)cc1OC	19%	6%	0%	45%
Cc1ccc(S(=O)(=O)N2CCN(c3ncnc4scc(-c5ccc(F)cc5)c34)CC2)cc1	?	6%	-2%	-24%
Cc1ccc(S(=O)(=O)N2CC3CCCC2C3)cc1 (stereo unspecified)	1.7µM*	4%	-2%	-33%
Fc1ccc(COc2ccccc2CNCc2ccncc2)cc1	?	1%	3%	?
C#CCOCCOCCOCCNc1nc(N2CCN(C(=O)CCCCCCCCCCNC(=O)[C@H]([C@@H](C)CC)n3cc(CCCCN=C(N)N)nn3)CC2)nc(N2CCN(C(=O)CCCCCCCCCCNC(=O)[C@H]([C@@H](C)CC)n3cc(CCCCN=C(N)N)nn3)CC2)n1	3.7µM*	40µM*	-2%	4.1µM*
SMILES	Pf growth 48h	Sm TGR block	SARS PLpro yeast	Pf growth 96h
O=C(COC(=O)c1cccnc1)NC1CCCc2ccccc21 (stereo unspecified)	-6%	-9%	0%	-18%
O=C(Cn1c(-c2cccs2)cc2ccccc21)NCc1ccccc1Br	/	-9%	/	/
CCc1ccc(NC(=O)CSC2=Nc3ccccc3C3=NC(CC(=O)NCc4ccccc4)C(=O)N23)cc1 (stereo unspecified)	/	-9%	/	/
CCOC(=O)N1CCc2c(sc(NCc3sccc3C)c2C(=O)Nc2cc(OC)ccc2OC)C1	/	-34%	/	/
C#CCOCCOCCOCCNc1nc(N2CCN(C(=O)CCCCCCCCCCNC(=O)[C@H]([C@@H](C)CC)n3cc(CCCCCN)nn3)CC2)nc(N2CCN(C(=O)CCCCCCCCCCNC(=O)[C@H]([C@@H](C)CC)n3cc(CCCCN=C(N)N)nn3)CC2)n1	?	?	9%	2.9µM*
CCc1cccc(C)c1NC(=O)Cn1nnc(-c2nc(-c3ccccc3F)no2)c1N	/	2%	/	/
COC(=O)c1cn(NC(=O)c2cnccn2)c(=O)c2ccccc12	9.3µM*	5%	?	-10%
CCOC(=O)C1=NNC(C(=O)c2ccc(C)cc2)C1c1ccc(C)cc1 (stereo unspecified)	10µM*	1%	-22%	22%
Cc1ccc(S(=O)(=O)N2CCCCC2)cc1C(=O)Nc1ccccn1	3.3µM*	-6%	11%	2.1µM*
CC1C(=O)N2CCCc3cc(S(=O)(=O)N4CCN(c5cccc(Cl)c5)CC4)cc1c32 (stereo unspecified)	?	-1%	2%	?
Cc1cn(Cc2ccccc2Cn2cc(C)c(=O)[nH]c2=O)c(=O)[nH]c1=O	11%	6%	0%	5%
COc1ccc(CCC(C)NCc2cc(OC)cc(OC)c2)cc1 (stereo unspecified)	-22%	-2%	-3%	6%
COc1ccccc1C(=O)NCCn1cc(SCc2ccc(C)cc2)c2ccccc21	/	-7%	/	/
COC(=O)[C@@H]1C[C@@]2(O)[C@@H](O)[C@@H](O)[C@@H](O)C[C@H]2N1Cc1ccc(Cl)cc1	76%	40µM*	6%	?
O=C1c2ccccc2NC(c2ccccc2)N1Cc1ccco1 (stereo unspecified)	-14%	?	-3%	-6%
COc1cc(OC)c(N(C)S(=O)(=O)c2cccc(C(=O)OCC(=O)c3c[nH]c4ccccc34)c2)cc1Cl	1.9µM*	6%	4%	?
CC1C(=O)C(=O)C=CN1C (stereo unspecified)	?	/	/	-5%
NS(=O)(=O)c1ccc(Nc2ccc([N+](=O)[O-])c3nonc23)cc1	?	-13%	1%	9.3µM*
Nc1ccc2nc(COc3ccccc3)[nH]c2c1	49%	-2%	-6%	7.4µM*
CCOC(=O)c1c(NC(=O)C(C)Sc2cn(CCNC(=O)c3ccc(OC)cc3)c3ccccc23)sc2c1CCC2 (stereo unspecified)	/	0%	/	/
COC(=O)c1ccc(CNC(=O)C2CCC(=O)N(C3CCCCCC3)C2)cc1 (stereo unspecified)	7%	-2%	-1%	12%
CN(CC(=O)Nc1ccc(Cl)cc1)S(=O)(=O)c1cccc2cccnc12	/	8%	2%	?
CN(Cc1cccnc1)C(=O)CC1C(=O)NCCN1CC(c1ccccc1)c1ccccc1 (stereo unspecified)	14%	?	-3%	19%
CCN(CC)S(=O)(=O)c1cc(NC(=O)C2CCN(c3ncnc4sc(C)c(C)c34)CC2)ccc1Cl	12µM*	2%	-2%	5.2µM*
CCc1nnc(NC(=O)CN2CCN(Cc3ccccc3Cl)CC2)s1	0%	-10%	-10%	-8%
Brc1ccc(CSc2ncn[nH]2)cc1	/	13%[11.4 µM]	-6%	-7%
